# CHOP inh: blocks CHOP induction under ER stress | CHO-K1 CHOP-promoter luciferase, tunicamycin-induced, 15-18 h | inhibition, % at 10 µM | hit rate 3.8% among 220,000 | AID 2732;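 active = compounds that reduced the stress-induced luciferase reporter signal by more than about 70% of percent inhibition, limit read from the data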;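 note: 0% = tunicamycin plus vehicle and 100% = wells without tunicamycin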
# RAM network inh: yeast RAM network inhibition; hit rate 1.8% among 190,000; S. cerevisiae dse1pr::URA3 reporter, 5-FOA growth OD615, 2 d; analog-sensitive cbk1-as2 kinase mutant strain; inhibition, % at 50 µM;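 active = inhibition above a set limit, 3 SD over mean compound inhibition, cut at about 8.4% in these data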;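 note: 0% = DMSO-only wells with no growth and 100% = 10 µM 1-NA-PP1 full growth; inhibition rescues growth on 5-FOA so higher OD means more RAM inhibition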
# WT yeast gro inh: growth inhibition of WT yeast, mitochondrial fusion screen; AID 1362; hit rate 2.1% among 190,000; inhibition, % at 10 µM; mitochondrial fusion phenotypic screen, WT strain; in the data active = inhibition above about 58%; tested in S. cerevisiae
# L major viab: inhibitors of Leishmania major promastigote growth. Leishmania major promastigotes, resazurin fluorescence viability. inhibition, % at 10 µM. hit rate 9% among 200,000; in the data active = inhibition above about 50%;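 note: promastigotes grown with compound for 44 hours at 28 °C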
# CHOP inh conf: confirmation of CHOP induction inhibitors; shares compounds with CHOP inh; CHO-CHOP promoter luciferase reporter, tunicamycin-induced, luminescence; inhibition, % at 10 µM; hit rate 45% among 2,100;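 active = mean of three repeat readings of reporter signal inhibition above a set limit, cut at about 70% in these data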;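 note: 0% = tunicamycin plus vehicle and 100% = wells lacking tunicamycin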
# Active calls of the source: *; x = not tested or not shown. Sampled rows, rich in hits. Any-hit rate of the full collection: about 13%.
SMILES,CHOP inh,RAM network inh,WT yeast gro inh,L major viab,CHOP inh conf
Cn1c(=O)c2c(nc(CN3CCN(C(=O)c4ccco4)CC3)n2Cc2ccccc2)n(C)c1=O,-13.0,0.9,14.2,-0.9,x
CCn1c(=N)c(C(=O)NC)cc2c(=O)n3cccc(C)c3nc21,-16.8,x,x,x,x
COCCCN(CC(=O)Nc1ccc(N2CCOCC2)cc1)S(=O)(=O)c1ccc(Cl)cc1,12.2,4.2,-12.6,3.3,x
CC(=O)Nc1ccc(NC(=O)c2c(C)nn(-c3ccccc3)c2Cl)cc1C,-7.2,-0.8,-10.0,6.2,x
Oc1ccc(/C=N/Nc2nc(-c3ccc(Cl)cc3)cc(C(F)(F)F)n2)cc1,102.3*,5.8,78.8,1.5,98.1*
Cc1cccc2c1NC(=O)/C2=C\C(=O)c1cccs1,110.2*,4.9,37.1,100.4*,-47.9
OC(COc1ccccc1)CN1CCCC1 (stereo unspecified),-4.1,1.0,-3.3,-4.8,x
COc1ccc(C2CC(c3ccc4ccccc4c3OC(C)=O)=NN2C(C)=O)cc1 (stereo unspecified),37.7,x,x,x,x
CCN(c1ccccc1)S(=O)(=O)c1ccc(Cl)c(NC(=O)CSc2nnc(C)s2)c1,16.4,5.5,2.4,-7.8,x
Cc1cc(NC(=O)c2sc(Nc3ccc(F)c(Cl)c3)nc2N)no1,100.3*,2.7,1.0,-2.1,-31.7
CCOC(=O)CCCCC(=O)c1[nH]c(=O)[nH]c1CSc1nnc2c3cc(Br)ccc3n(C)c2n1,102.6*,1.2,-9.2,4.8,6.1
CCN1C(=O)c2cccc3c(S(=O)(=O)NCC4CCCO4)ccc1c23 (stereo unspecified),-1.0,x,x,x,x
O=C(CNC(=O)c1cccs1)OCC(=O)c1ccccc1Cl,-2.7,3.1,2.2,-9.1,x
O=[N+]([O-])c1cccc(-n2nnnc2CNCc2ccccc2)c1,48.9,x,x,x,x
CN1/C(=C/C=N/n2cnnc2)C(C)(C)c2ccccc21,57.0,0.6,3.4,0.1,x
N=C1C(=O)OCC1c1ccccc1NC(=O)Nc1ccccc1 (stereo unspecified),8.0,1.8,24.5,-6.2,x
CCN(CC(=O)Nc1ccccc1OC)CC(=O)Nc1sccc1C#N,28.3,0.8,-12.7,2.4,x
Cc1c(C(=O)OC/C(O)=C(\C#N)c2nc3ccccc3[nH]2)oc2ccc(Br)cc12,102.9*,x,x,x,13.4
O=C(Cc1csc(Nc2nc(=S)[nH]c3ccccc23)n1)NCCCN1CCN(c2ccccc2F)CC1,105.4*,6.2,5.3,22.1,84.8*
O=C(N/N=C/c1ccc[nH]1)c1ccc(O)cc1,-18.5,2.3,-11.1,-6.0,x
Cc1ccc(Nc2nc(NCc3ccco3)c3ccccc3n2)cc1,106.0*,2.7,94.1*,100.5*,114.7*
CSCCC(NC(=O)c1ccccc1)C(=O)Nc1ccc(C)cc1 (stereo unspecified),27.0,3.2,-4.3,49.2,x
CCOc1cc(/C=C2/C(=O)ON=C2C)ccc1OCc1ccccc1F,98.9*,7.1,11.1,58.3*,111.7*
CCOC(=O)c1ccc(N=Cc2nc(-c3ccccc3)oc2OC(C)=O)cc1,105.6*,8.1,7.6,-0.8,-18.8
Nc1ccc(SC(F)(F)F)cc1C(=O)c1ccccc1,103.5*,-1.6,21.3,11.3,110.9*
SMILES,CHOP inh,RAM network inh,WT yeast gro inh,L major viab,CHOP inh conf
Cc1ccc(O)c(-c2cc(-c3ccccc3F)[nH]n2)c1,104.0*,3.4,x,9.2,7.5
COc1ccc(-c2nc(-c3ccccn3)nc(N3CCN(C)CC3)c2C#N)cc1,-6.9,-0.2,2.4,11.1,x
CCOC(=O)c1cc[nH]c1C,7.4,-0.8,5.9,2.5,x
Cc1cc(C(=O)N/N=C/c2cc(Br)ccc2OC(=O)c2ccccc2Cl)n[nH]1,99.2*,5.2,-3.0,98.3*,33.7
Cc1cccc(Cn2cnc3c(nnn3Cc3ccc(Cl)cc3)c2=O)c1,34.8,0.7,7.0,-3.4,x
CC(C)(C)OC(=O)CNC(=O)c1[nH]cnc1C(=O)Nc1ccc(Cl)cc1,100.2*,x,x,x,76.6*
CCC1CCC2(CC1)NC(=O)N(CC(=O)c1c(C)[nH]c3ccccc13)C2=O (stereo unspecified),25.5,0.6,-12.3,-1.3,x
Cc1ccc(-c2cc(-c3ccccc3C)[nH]n2)c(O)c1,102.4*,4.6,65.2*,32.2,9.2
O=C(CSc1ccc(Cl)cc1)Nc1cccc(-c2nc3ccccc3[nH]2)c1,98.6*,3.7,-12.2,-2.2,-54.8
CCCCC(=O)N(CCOC)c1nnc(-c2cccnc2)s1,-10.7,2.6,7.3,-1.8,x
COc1ccccc1NCC(=O)N/N=C(\C)c1ccc(Br)s1,98.2*,2.8,-0.2,-0.3,39.9
COc1ccc(CNC[C@@H](CCCCN(C)Cc2ccc(OC)cc2)N2C[C@H](c3ccccc3)N(CCc3ccc(Cl)c(Cl)c3)C(=O)C2=O)cc1,104.7*,-0.4,16.0,99.7*,-131.1
CC(C)(C)C(=O)c1no[n+]([O-])c1/C(=N/O)C(C)(C)C,107.7*,0.7,25.9,3.0,78.1*
O=C(c1ccc(Cl)cc1)N1CCC(O)(CSc2ccc(Cl)cc2Cl)CC1,108.7*,3.0,70.6*,4.9,87.0*
Cc1ccc2nc(-c3ccc(NC(=O)CSc4ccccc4)cc3)[nH]c2c1,103.1*,3.0,18.7,23.8,-26.1
O=C(Nc1ccc(-c2nc3ccccc3o2)cc1)c1ccc(N2CCOCC2)c([N+](=O)[O-])c1,101.0*,1.4,6.1,8.1,114.3*
Cc1cc(NC(=O)c2coc(=O)c(Br)c2)ccc1C(C)C,10.3,x,x,x,x
O=C(c1ccc(COc2ccc(Br)cc2)o1)N1N=C(C(F)F)CC1(O)C(F)F (stereo unspecified),108.0*,5.1,0.1,-2.7,21.4
Cc1cc(C)n2nc(CCCO)nc2n1,-0.1,0.1,-12.0,-7.0,x
CCOCCCNC(=O)/C(C#N)=C/c1ccc([N+](=O)[O-])o1,106.6*,-1.1,91.3*,100.7*,36.7
O=C(COC(=O)/C=C/c1cccc(Br)c1)NCCC1=CCCCC1,96.2*,9.8*,10.1,-8.1,-1.1
CCN(Cc1cc2cc(C)ccc2[nH]c1=O)C(=O)c1cccc([N+](=O)[O-])c1,27.6,x,x,x,x
Cc1cccc2cc3c(NC(=O)CC(C)C)nn(C)c3nc12,48.6,4.1,-10.1,0.2,x
CN(C)c1ccc(Sc2nnc(NC(=O)Nc3ccc(Cl)cc3Cl)s2)cc1,99.8*,6.1,-6.0,-15.1,35.9
CCOC(=O)c1sc(NC(C)=O)cc1C,-1.1,1.7,11.9,-2.9,x
CCCCOc1ccc(Cc2cnc(N)nc2N)cc1,-6.8,x,x,x,x
CCN(Cc1ccccc1)C(c1ccccn1)c1nnnn1C1CCCCC1 (stereo unspecified),51.3,5.1,7.8,33.5,x
O=C(/C=C/c1ccccc1[N+](=O)[O-])Nc1cccnc1,-2.7,1.9,13.2,2.3,x
Cc1cccc2c1N(CCOc1ccc(C(C)(C)C)cc1)C(=O)C2=O,99.8*,3.2,23.4,7.5,1.1
Cc1cc(C)c2c(N)c(C(=O)N/N=C/c3ccccc3)sc2n1,18.9,x,x,x,x

# Assay outcomes (PubChem)
